Among the test systems are NCI-H23 lung; NCI-H226 lung; NCI-H322M lung; HOP-62 NSCLC; NCI-H460 lung; HOP-92 NSCLC; A549/ATCC NSCLC; 786-0 renal; COLO 205 colon; DU-145 prostate; K-562 leukemia; MALME-3M melanoma; MDA-MB-231 breast; RXF 393 renal; SF-268 CNS; SF-295 CNS; SF-539 CNS; UACC-257 melanoma; M14 melanoma.
What all share (test): NCI-60 one-dose screen, 48 h (100 = growth as untreated, 0 = no growth, -100 = all killed)
What all share (conditions): 10 µM unless noted

This is part of a sample that, as a whole, favours compounds with a hit. Of some 83,000 tested, about 20% had one in any assay.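 Step 1: grow cells in 96-well plates. Step 2: add test compound at a single concentration. Step 3: incubate 48 h. Step 4: record percent growth.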 Values without a mark were called inactive. Calls of active or inactive are those of the source. Rule for the calls: active = growth percent below 10; inactive = the rest.

Regarding `C/C(=C\CCc1ccoc1)CC/C=C(\C)CCCN1CCSCC1`, the growth was 64.6% in the assay on NCI-H23 lung; 80% in the assay with NCI-H226 lung; 7.95% (active) in the assay on NCI-H322M lung; 97.5% in the assay with HOP-62 NSCLC; 10.1% with NCI-H460 lung; 73.3% with HOP-92 NSCLC. The growth with A549/ATCC NSCLC is 28.4%; in the assay on 786-0 renal, 91.6%; with COLO 205 colon, 51.1%; with DU-145 prostate, 92.9%; with K-562 leukemia it was 56.6%; in the assay with MALME-3M melanoma it was 104%. Also, the growth was 80% in the assay with MDA-MB-231 breast; 78.8% with RXF 393 renal; 96.4% in the assay on SF-268 CNS; 46.9% with SF-295 CNS; 92.1% in the assay with SF-539 CNS; 61.1% in the assay with UACC-257 melanoma. Further, the growth with M14 melanoma is 81.6%.

In the case of `CC1CN(CC(O)c2ccc(Br)cc2)CCO1` (configuration not stated), the growth with NCI-H23 lung was 104%; in the assay on NCI-H226 lung, 109%; in the assay on NCI-H322M lung, 107%; in the assay with HOP-62 NSCLC, 108%; in the assay with NCI-H460 lung it was 108%; in the assay with HOP-92 NSCLC it was 82.5%. Moreover, the growth in the assay with A549/ATCC NSCLC was 102%; with 786-0 renal it was 102%; in the assay on COLO 205 colon, 98.1%; in the assay on DU-145 prostate, 114%; with K-562 leukemia, 96.9%; with MALME-3M melanoma, 116%. The growth in the assay on MDA-MB-231 breast was 123%; in the assay with RXF 393 renal, 124%; in the assay on SF-268 CNS, 99.9%; with SF-295 CNS it was 112%; in the assay with SF-539 CNS it was 106%; with UACC-257 melanoma, 105%. In the assay on M14 melanoma, the growth was 104%.

In the case of `COc1ccc(-c2cc(-c3nnc(SCC(=O)Nc4ccc(C(C)=O)cc4)n3-c3ccccc3)c3ccccc3n2)cc1OC`, the growth was 96.2% in the assay on NCI-H23 lung; 105% with NCI-H226 lung; 102% in the assay with NCI-H322M lung; 84% with HOP-62 NSCLC; 103% in the assay with NCI-H460 lung; 104% in the assay on HOP-92 NSCLC. Moreover, the growth in the assay with A549/ATCC NSCLC was 94.9%; in the assay on 786-0 renal, 97.1%; with COLO 205 colon, 98.8%; with DU-145 prostate, 110%; in the assay with K-562 leukemia, 110%; in the assay with MALME-3M melanoma it was 97.2%. For the same molecule, the growth in the assay on MDA-MB-231 breast is 105%; with RXF 393 renal it was 115%; in the assay on SF-268 CNS it was 89.9%; in the assay on SF-295 CNS, 98.7%; in the assay with SF-539 CNS, 97.4%; in the assay with UACC-257 melanoma, 87.1%. Also, the growth in the assay on M14 melanoma was 93.7%.

As for `COc1ccc(-c2nc3sc4c(c3c(=O)[nH]2)CCCCCC4)cc1`, the growth in the assay on NCI-H23 lung was 80.7%; with NCI-H226 lung it was 86.5%; with NCI-H322M lung it was 74.4%; in the assay on HOP-62 NSCLC it was 36.2%; in the assay on NCI-H460 lung, 33.2%; with HOP-92 NSCLC, 73.2%. For the same molecule, the growth with A549/ATCC NSCLC is 50.3%; in the assay on 786-0 renal, 80.1%; in the assay with COLO 205 colon, 35.4%; in the assay on DU-145 prostate, 66.6%; in the assay on K-562 leukemia it was 17.8%; in the assay with MALME-3M melanoma, 8.18% (active). Also, the growth with MDA-MB-231 breast was 52.6%; in the assay on RXF 393 renal it was 28.4%; in the assay with SF-268 CNS it was 48.6%; in the assay on SF-295 CNS, 43.6%; in the assay on SF-539 CNS, 65.1%; in the assay on UACC-257 melanoma, 64%. Further, in the assay on M14 melanoma, the growth is 33.7%.

Consider `c1ccc(Nc2ccc(Nc3nc(-c4ccccc4)nc4ccccc34)cc2)cc1`, for which the growth was 86.9% with NCI-H23 lung; 81.2% with NCI-H226 lung; 90.5% with NCI-H322M lung; 79.8% in the assay on HOP-62 NSCLC; 83.4% in the assay with NCI-H460 lung; 134% in the assay on HOP-92 NSCLC. In addition, the growth in the assay on A549/ATCC NSCLC was 63.2%; with 786-0 renal, 65.7%; in the assay with COLO 205 colon it was 78.5%; in the assay on DU-145 prostate, 75.1%; in the assay with K-562 leukemia it was 6.16% (active); in the assay with MALME-3M melanoma, 109%. Also, the growth was 63% in the assay with MDA-MB-231 breast; 83% in the assay with RXF 393 renal; 93.6% with SF-268 CNS; 55.9% in the assay with SF-295 CNS; 86.2% in the assay with SF-539 CNS; 100% in the assay on UACC-257 melanoma. The growth in the assay on M14 melanoma was 76%.

On to `CCCCCCCCCCCCCCCCNC(=O)Nc1ccc2ccccc2c1`, for which the growth in the assay with NCI-H23 lung was 103%; in the assay on NCI-H226 lung, 108%; in the assay with NCI-H322M lung it was 110%; with HOP-62 NSCLC it was 105%; with NCI-H460 lung, 99.2%; in the assay on HOP-92 NSCLC, 74.5%. Moreover, the growth with A549/ATCC NSCLC was 107%; with 786-0 renal, 104%; in the assay with COLO 205 colon, 103%; with DU-145 prostate, 126%; in the assay on K-562 leukemia, 111%; in the assay on MALME-3M melanoma, 95.4%. Also, the growth in the assay on MDA-MB-231 breast was 98.1%; in the assay on RXF 393 renal, 104%; with SF-268 CNS it was 126%; with SF-295 CNS, 106%; in the assay with SF-539 CNS it was 106%; in the assay on UACC-257 melanoma it was 95.5%. In addition, the growth in the assay with M14 melanoma is 94.9%.

Take `[N-]=[N+]=NCc1ncc(-c2ccc(C(F)(F)F)cc2)c(NC2CCCCCC2)n1`: the growth with NCI-H23 lung is 66.1% [50 µM]; with NCI-H226 lung, 80.9% [50 µM]; with NCI-H322M lung it was 89.5% [50 µM]; with HOP-62 NSCLC, 87% [50 µM]; in the assay on NCI-H460 lung, 58.4% [50 µM]; in the assay on HOP-92 NSCLC it was 64.5% [50 µM]. The growth in the assay with A549/ATCC NSCLC was 59.4% [50 µM]; in the assay on 786-0 renal, 68.7% [50 µM]; in the assay on COLO 205 colon, 87.2% [50 µM]; with DU-145 prostate, 73.4% [50 µM]; in the assay with K-562 leukemia, 34.5% [50 µM]; in the assay on MALME-3M melanoma, 85% [50 µM]. The growth with MDA-MB-231 breast is 73% [50 µM]; with RXF 393 renal, 87.7% [50 µM]; in the assay with SF-268 CNS it was 75.5% [50 µM]; in the assay on SF-295 CNS, 49.9% [50 µM]; in the assay with SF-539 CNS it was 82.2% [50 µM]; with UACC-257 melanoma, 89.3% [50 µM]. Besides, in the assay on M14 melanoma, the growth was 74.6% [50 µM].

Regarding `O=C1C=CC(=O)N1c1ccccn1`, the growth with NCI-H23 lung is 102%; in the assay on NCI-H226 lung it was 108%; in the assay on NCI-H322M lung it was 110%; in the assay with HOP-62 NSCLC it was 113%; with NCI-H460 lung, 106%; in the assay on HOP-92 NSCLC it was 104%. In addition, the growth with A549/ATCC NSCLC was 96.9%; in the assay on 786-0 renal it was 105%; with COLO 205 colon it was 112%; with DU-145 prostate it was 111%; in the assay on K-562 leukemia, 94.5%; with MALME-3M melanoma it was 124%. Moreover, the growth with MDA-MB-231 breast is 102%; in the assay with RXF 393 renal, 126%; in the assay with SF-268 CNS, 99.1%; in the assay with SF-295 CNS it was 105%; with SF-539 CNS it was 99.8%; in the assay with UACC-257 melanoma it was 105%. The growth in the assay on M14 melanoma was 105%.

These data come from PubChem BioAssay (NCI).
